The source of these data is PubChem BioAssay (NCATS).

A number with no mark means an inactive call. Inconclusive results are not listed. Active and inactive are the calls of the source. Unless noted, the call rests on the fitted dose curve; in most records, active means well fitted curve in the direction sought with a large enough effect; inconclusive means small, poorly fitted or top-dose-only effect, or another doubt; inactive means no such curve, though single readings can be large; an effect the other way counts as inactive or inconclusive.

Sequence of Peroxisome proliferator-activated receptor alpha (Homo sapiens) (Q07869 whole entry, looked up): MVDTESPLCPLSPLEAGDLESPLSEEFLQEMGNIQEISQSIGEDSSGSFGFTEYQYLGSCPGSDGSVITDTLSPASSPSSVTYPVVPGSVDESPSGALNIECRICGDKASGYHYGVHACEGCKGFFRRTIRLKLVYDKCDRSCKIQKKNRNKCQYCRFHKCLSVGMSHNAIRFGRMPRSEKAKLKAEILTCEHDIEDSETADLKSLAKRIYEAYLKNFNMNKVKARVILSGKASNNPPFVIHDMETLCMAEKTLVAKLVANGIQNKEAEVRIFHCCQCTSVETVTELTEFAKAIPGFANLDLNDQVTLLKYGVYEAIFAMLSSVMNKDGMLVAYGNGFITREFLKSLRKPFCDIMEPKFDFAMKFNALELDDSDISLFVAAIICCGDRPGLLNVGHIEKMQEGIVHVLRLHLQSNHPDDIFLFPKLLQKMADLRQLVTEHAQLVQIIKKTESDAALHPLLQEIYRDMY
Sequence of Nuclear receptor ROR-gamma (Homo sapiens) (P51449 whole entry, looked up): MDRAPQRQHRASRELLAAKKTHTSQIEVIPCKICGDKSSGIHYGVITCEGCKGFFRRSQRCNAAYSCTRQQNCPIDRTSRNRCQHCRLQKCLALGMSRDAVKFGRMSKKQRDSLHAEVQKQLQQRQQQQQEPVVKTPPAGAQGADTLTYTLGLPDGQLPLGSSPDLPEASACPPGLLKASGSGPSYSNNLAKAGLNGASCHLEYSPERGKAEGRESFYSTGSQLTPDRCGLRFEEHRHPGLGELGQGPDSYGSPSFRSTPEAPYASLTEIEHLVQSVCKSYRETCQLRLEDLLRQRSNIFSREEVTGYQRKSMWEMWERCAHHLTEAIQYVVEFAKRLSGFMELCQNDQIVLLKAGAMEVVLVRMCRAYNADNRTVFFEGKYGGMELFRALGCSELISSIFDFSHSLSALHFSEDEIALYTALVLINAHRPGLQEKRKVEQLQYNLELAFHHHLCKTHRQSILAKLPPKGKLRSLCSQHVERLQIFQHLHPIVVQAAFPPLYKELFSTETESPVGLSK

The target in the first test is Peroxisome proliferator-activated receptor alpha (Homo sapiens) (UniProt Q07869). Kind of test: qHTS assay for small molecule agonists of the peroxisome proliferator-activated receptor alpha (PPARalpha) signaling pathway (AID 651778). Further: % of control where 0% means no effect. To be noted: PathHunter PPARalpha complementation, chemiluminescence, 6 h; max response: stronger effect = higher value. In outline:
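Cells plated at 2,000/well and held overnight at 37 C, 5% CO2, then compound added by pin tool for 6 hr; after PathHunter detection reagent and 60 min at room temperature, chemiluminescence from enzyme complementation was read.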
On to `CC(C)NC(=O)N1CC(=O)N(c2cc(Cl)cc(Cl)c2)C1=O`, for which the max response was 0.394%.

On to `CCOCn1c(-c2ccc(Cl)cc2)c(C#N)c(Br)c1C(F)(F)F`, for which the max response was 14.2%.

With `CON=C(C(=O)OC)c1ccccc1CO/N=C(\C)c1cccc(C(F)(F)F)c1`, the max response was 3.69%.

Regarding `N#CC(Br)(Br)C(N)=O`, the max response was -5.1%.

In another test the target is Nuclear receptor ROR-gamma (Homo sapiens) (UniProt P51449). Put plainly: qHTS assay for small molecule antagonists of the retinoid-related orphan receptor gamma (ROR-gamma) signaling pathway (AID 651802).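 Further: CHO cells with doxycycline-induced ROR-gamma expression; luciferase reporter luminescence driven by ROR response element; on the % scale 0 is the no-effect control and ±100 the full control effect; nearly all actives have a fitted effect of over 60% in size.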 To be noted: ROR-gamma antagonist cell reporter assay; series mostly up to 92.2 µM; activity change, negative = inhibition: at the top concentration. In outline:
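Doxycycline-induced reporter activity in engineered CHO cells (TET-inducible ROR, RORE-LUC) was measured by luminescence after 16hr compound exposure at 37C.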
As for `CC(CCl)OC(C)CCl` (centres undefined), the “activity change, negative = inhibition” value is 44.3%.

As for `O=NO`, the Potency entry is “inactive”.

Turning to `OCC(CBr)(CBr)CBr`, the “activity change, negative = inhibition” value was 6.58%.

In the case of `Cc1cccc(C)c1`, the “activity change, negative = inhibition” value was -2.66%.

In the case of `c1ccc2c(c1)ccc1ncccc12`, the “activity change, negative = inhibition” value was 44.6%.

As to `O=C1OC(=O)c2c(Br)c(Br)c(Br)c(Br)c21`, the “activity change, negative = inhibition” value is -14.9%.

`Cc1cc(C)c(N)cc1C`: the “activity change, negative = inhibition” value was 35%.

For `Cc1ccc(N)c([N+](=O)[O-])c1`, the “activity change, negative = inhibition” value is 59.3%.

Tested on in another test: not listed separately
Kind of test: qHTS assay for small molecule agonists of the antioxidant response element (ARE) signaling pathway measured by Nrf2-dependant transcriptional activity (AID 720636; active means well fitted curve in the direction sought with a large enough effect in the repeat runs; an effect the other way counts as inactive or inconclusive;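 further: HepG2 cells with an ARE-driven luciferase reporter; % of control where 0% means no effect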). To be noted: ARE-luc HepG2, Nrf2 luciferase reporter, 16 h; series mostly up to 92.4 µM; activation: at the top concentration. In outline:
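Reporter gene assay, HepG2 ARE-luc: 16 hr compound, 37 C, 5% CO2; read-out luciferase luminescence.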
As to `CCOCn1c(-c2ccc(Cl)cc2)c(C#N)c(Br)c1C(F)(F)F`, the “activation” value was -0.699%.

`CON=C(C(=O)OC)c1ccccc1CO/N=C(\C)c1cccc(C(F)(F)F)c1`: the “activation” value is -0.679%.

For the compound `ClC1=C(Cl)[C@]2(Cl)[C@H]3[C@H]([C@@H]4C=C[C@H]3C4)[C@]1(Cl)C2(Cl)Cl`, the “activation” value is -0.807%.

Take `N#CC(Br)(Br)C(N)=O`: the “activation” value was 2.08%.

Tested on in a further test: not listed separately
Kind of test: qHTS assay for cell viability of HEK293 cells (AID 743288). Further: nearly all actives have a fitted effect of over 50% in size. Further: potency means the concentration at half of the fitted maximal effect. On max response: on the % scale 0 is the no-effect control and ±100 the full control effect. To be noted: ATP luminescence (CellTiter-Glo), 18 h; max response: stronger effect = lower value. In outline: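 Readout is luciferase-coupled ATP content (CellTiter-Glo luminescence, 30 min room temperature) as a measure of metabolically competent cells. Parental HEK293 cells were plated 5 h or more before compound addition, then treated 18 h at 37 C.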
As for `CC(C)NC(=O)N1CC(=O)N(c2cc(Cl)cc(Cl)c2)C1=O`, the max response is -6.95%.

With `CCOCn1c(-c2ccc(Cl)cc2)c(C#N)c(Br)c1C(F)(F)F`, the Potency is 7.94 µM (active).

For the compound `CON=C(C(=O)OC)c1ccccc1CO/N=C(\C)c1cccc(C(F)(F)F)c1`, the max response is -22.9%.

Tested on in a further test: not listed separately
Kind of test: qHTS assay for cell viability of the p53RE-bla HCT-116 cell line (AID 743292). Further: nearly all actives have a fitted effect of over 55% in size. Further: potency means the concentration at half of the fitted maximal effect. On activity change, negative = cytotoxicity: on the % scale 0 is the no-effect control and ±100 the full control effect. Particulars: p53RE-bla HCT-116 viability, ATP luminescence, 16 h; series mostly up to 95 µM; activity change, negative = cytotoxicity: at the top concentration. Summed up: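 Readout: CellTiter-Glo luminescence after 30 min RT. Treatment: compounds in DMSO, 16 h, 37 C. Cells: CellSensor p53RE-bla HCT-116, 4,000/well, preincubated 5 h.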
As to `CC(C)NC(=O)N1CC(=O)N(c2cc(Cl)cc(Cl)c2)C1=O`, the “activity change, negative = cytotoxicity” value is -10.1%.

Take `CCOCn1c(-c2ccc(Cl)cc2)c(C#N)c(Br)c1C(F)(F)F`: the Potency was 6.31 µM (active).

`CON=C(C(=O)OC)c1ccccc1CO/N=C(\C)c1cccc(C(F)(F)F)c1`: the “activity change, negative = cytotoxicity” value was -10.3%.

`ClC1=C(Cl)[C@]2(Cl)[C@H]3[C@H]([C@@H]4C=C[C@H]3C4)[C@]1(Cl)C2(Cl)Cl`: the Potency was 44.7 µM (active).

With `N#CC(Br)(Br)C(N)=O`, the “activity change, negative = cytotoxicity” value was -5.73%.
